# Measured values as given in PubChem BioAssay (Tox21).
# Unmarked numbers belong to inactive results. Results filed as inconclusive are left out. Where a call stands in place of a potency, no number is given. Activity calls are given as the source filed them. Unless noted, the call rests on the fitted dose curve; in most records, active means well fitted curve in the direction sought with a large enough effect in the repeat runs; inconclusive means weak or mixed curves; inactive means no such curve, though single readings can be large; an effect the other way counts as inactive or inconclusive.
# Assays:
# [1] = qHTS assay to identify small molecule antagonists of the estrogen related receptor (ERR) signaling pathway from Tox21 library - cell viability counter screen (AID 1224834); further: nearly all actives have a fitted effect of over 30% in size
# Procedure, shortened: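 Viability readout (CellTiter-Fluor fluorescence, 30 min at 37 C) multiplexed with the ERR assay; cells treated 17.5 h at 37 C with compounds delivered in DMSO.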
# [2] = molecular target: Luciferin 4-monooxygenase (Photinus pyralis) (UniProt P08659); assay: qHTS assay to identify small molecule inhibitors of firefly luciferase (AID 1224835); further: nearly all actives have a fitted effect of over 25% in size; further: potency means the concentration at half of the fitted maximal effect
# Procedure, shortened: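 Quantitative HTS format; KM concentrations of both substrates. Purified P. pyralis FLuc activity quantified from luminescence images.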
# [3] = qHTS assay to identify small molecule antagonists of the constitutive androstane receptor (CAR) signaling pathway - cell viability counter screen (AID 1224837); further: nearly all actives have a fitted effect of over 45% in size
# Procedure, shortened: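 Fluorescence from CellTiter-Fluor served as the viability signal. Human hepatoma HepG2 cells stably bearing hCAR and CYP2B6-2.2kb received compound plus CITCO (50 nM final) for 23 hr.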
# [4] = molecular target: Nuclear receptor subfamily 1 group I member 3 (Homo sapiens) (UniProt Q14994); assay: qHTS assay to identify small molecule antagonists of the constitutive androstane receptor (CAR) signaling pathway (AID 1224838);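 further: HepG2 cells stably expressing hCAR with CYP2B6 luciferase reporter stimulated by CITCO; nearly all actives have a fitted effect of over 40% in size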
# Procedure, shortened: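 Quantitative HTS in double-stable HepG2-CYP2B6-hCAR cells. After 4 h plating, cells get compound (15 concentrations) and CITCO at 50 nM final, incubate 24 h at 37 C, then ONE-Glo luminescence is read.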
# [5] = molecular target: Nuclear receptor subfamily 1 group I member 3 (Homo sapiens) (UniProt Q14994); assay: qHTS assay to identify small molecule agonists of the constitutive androstane receptor (CAR) signaling pathway (AID 1224839); further: nearly all actives have a fitted effect of over 15% in size; further: potency means the concentration at half of the fitted maximal effect;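 on activation: HepG2 cells stably carrying human CAR and a CYP2B6 luciferase reporter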
# Procedure, shortened: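 Luminescence read-out (ONE-Glo, 30 min, room temperature) from double-stable HepG2-CYP2B6-hCAR cells exposed 24 h to 15-point compound series in presence of 0.75 uM PK11195 final.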
# [6] = qHTS assay to identify small molecule antagonists of the estrogen related receptor signaling pathway with the pleiotropic PPARgamma coactivator (PGC) from Tox21 10K library - cell viability counter screen (AID 1224840; active means well fitted cell-killing curve with a large enough effect in the repeat runs, not every such curve was filed as active; further: nearly all actives have a fitted effect of over 40% in size)
# Procedure, shortened: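 Compounds in DMSO, alongside positive and negative controls, were pinned onto PGC/ERR cells (2,000 per well). Exposure lasted 17.5 hours at 37 C, followed by a 30-minute CellTiter-Fluor incubation and fluorescence reading.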
# [7] = qHTS assay to identify small molecule agonists of the estrogen related receptor signaling pathway with the pleiotropic PPARgamma coactivator (PGC) from Tox21 10K library (AID 1224842); further: nearly all actives have a fitted effect of over 15% in size
# Procedure, shortened: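 PGC/ERR reporter cells (NTP line) were seeded 2,000 per well, rested 6 h at 37 C/5% CO2, then pin-dosed with compounds in DMSO for 18 h at 37 C; luciferase read by One-Glo luminescence after 30 min at room temperature.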
# [8] = molecular target: Thyrotropin receptor (Homo sapiens) (UniProt P16473); assay: qHTS assay to identify small molecule agonists of the thyroid stimulating hormone receptor (TSHR) signaling pathway (AID 1224843; calls by dose curve; further: nearly all actives have a fitted effect of over 45% in size)
# Procedure, shortened: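 TSHR-expressing HEK293 cells (800 per well) were exposed to compounds for 30 min at room temperature. cAMP was then detected by HTRF competition with cAMP-d2 and anti-cAMP cryptate, read after 1 h at room temperature. Fifteen concentrations, triplicate.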
# [9] = qHTS assay to identify small molecule agonists of the hypoxia (HIF-1) signaling pathway - cell viability counter screen (AID 1224844; calls by dose curve; further: nearly all actives have a fitted effect of over 50% in size)
# Procedure, shortened: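 Luminescent ATP content (CellTiter-Glo, 30 min, room temperature) served as the viability measure in HRE-bla ME-180 cells exposed to compounds for 17 hrs in low-serum medium (0.5% dialyzed FBS).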
# [10] = qHTS assay to identify small molecule agonists of H2AX (AID 1224845; active means well fitted activation curve with a large enough effect in the signal ratio in the repeat runs, not every such curve was filed as active; the % refers to the signal ratio; further: potency means the concentration at half of the fitted maximal effect)
# Procedure, shortened: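 Wild-type CHO-K1 cells plated overnight, then exposed 3 hr at 37C to compounds at 15 concentrations (0.76% DMSO). Lysed, then HTRF anti-pH2AX(S139)-cryptate/anti-H2AX-d2 detection after 24 hr at room temperature; emissions 665 and 620 nm.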
# [11] = qHTS assay to identify small molecule agonists of the hypoxia (HIF-1) signaling pathway (AID 1224846; active means well fitted activation curve with a large enough effect in the signal ratio in the repeat runs, not every such curve was filed as active; the % refers to the signal ratio)
# Procedure, shortened: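 Measured by blue/green FRET after loading CCF4-AM: beta-lactamase expressed from a hypoxia response element in ME-180 cells. Test agents were delivered in DMSO and left 17 hrs; cells had been plated 5 hrs earlier in low-serum (0.5% dialyzed FBS) medium.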
# [12] = qHTS assay to identify small molecule agonists of H2AX - cell viability counter screen (AID 1224847; calls by dose curve; further: top concentration of the series differs between compounds; nearly all actives have a fitted effect of over 30% in size)
# Procedure, shortened: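 CHO-K1 wt, 1000 cells/well, o/n 37C; cpds 15 conc, 3 h 37C, 0.76% DMSO; CellTiter-Glo, 30 min RT, luminescence.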
# [13] = qHTS assay to identify small molecule antagonists of the estrogen related receptor (ERR) signaling pathway from Tox21 library (AID 1224848); further: nearly all actives have a fitted effect of over 50% in size
# Procedure, shortened: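 Cells: ERR line, 2,000/well; 6 h preincubation 37 C/5% CO2. Cpd in DMSO via pin tool; 18 h, 37 C. ONE-Glo, 30 min RT, luminescence.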
# [14] = qHTS assay to identify small molecule agonists of the estrogen related receptor (ERR) signaling pathway from Tox21 library (AID 1224849; calls by dose curve; further: nearly all actives have a fitted effect of over 15% in size); conditions: ERR reporter cell line, ONE-Glo luciferase, 18 h; at 92.4 µM (top of the series) unless noted
# Procedure, shortened: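 We plated ERR reporter cells, waited 6 h, added compounds in DMSO by pin tool and incubated them 18 h at 37 C. ONE-Glo was then added and luminescence read after 30 min.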
# [15] = qHTS RealTime-Glo MT Cell Viability Assay in HepG2 cells - 24 hour (AID 1224867); further: nearly all actives have a fitted effect of over 50% in size
# Procedure, shortened: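 HepG2 cells (600/well) were dispensed with RealTime-Glo reagents, incubated 5 h at 37 °C, then treated with compounds in DMSO for up to 40 h. Nonlytic NanoLuc luminescence reflecting viable cells was read at each stated time point.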
# [16] = qHTS RealTime-Glo MT Cell Viability Assay in HEK293 cells - 32 hour (AID 1224868); further: top concentration of the series differs between compounds; nearly all actives have a fitted effect of over 50% in size
# Procedure, shortened: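 HEK293 cells seeded with NanoLuc/prosubstrate reagent, rested 5 h at 37 C, then dosed and kept at 37 C up to 40 h. Nonlytic real-time luminescence from viable cells read at 0, 8, 16, 24, 32 and 40 h.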
# [17] = A CellTox Green Cytotoxicity Assay to monitor cytotoxicity in HEK293 cells - 0 hour (AID 1224869); further: nearly all actives have a fitted effect of over 50% in size
# Procedure, shortened: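 Each value comes from one timepoint of a single continuous run in which HEK293 cells with CellTox Green were exposed to compound for up to 40 h at 37 C, dye fluorescence rising with cell death.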
# [18] = qHTS assay to identify small molecule antagonists of the estrogen related receptor signaling pathway with the pleiotropic PPARgamma coactivator (PGC) from Tox21 10K library (AID 1224841; call rule not given here)
# Procedure, shortened: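 Compound exposure ran 18 hours at 37 C in PGC/ERR cells (2,000/well) that had first rested 6 hours in a 37 C/5% CO2 incubator. Luciferase activity was then detected with One-Glo after a 30-minute room-temperature step.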
# [19] = qHTS assay to identify small molecule agonists of the constitutive androstane receptor (CAR) signaling pathway - cell viability counter screen (AID 1224836); further: nearly all actives have a fitted effect of over 45% in size
# Procedure, shortened: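 Viability read-out: CellTiter-Fluor fluorescence after 23 h compound exposure at 37 C/5% CO2 in double-stable HepG2-CYP2B6-hCAR cells, with PK11195 present at 0.75 uM final; compounds tested in 15-point titration.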
# Sequence of Nuclear receptor subfamily 1 group I member 3 (Homo sapiens) (Q14994 whole entry, looked up): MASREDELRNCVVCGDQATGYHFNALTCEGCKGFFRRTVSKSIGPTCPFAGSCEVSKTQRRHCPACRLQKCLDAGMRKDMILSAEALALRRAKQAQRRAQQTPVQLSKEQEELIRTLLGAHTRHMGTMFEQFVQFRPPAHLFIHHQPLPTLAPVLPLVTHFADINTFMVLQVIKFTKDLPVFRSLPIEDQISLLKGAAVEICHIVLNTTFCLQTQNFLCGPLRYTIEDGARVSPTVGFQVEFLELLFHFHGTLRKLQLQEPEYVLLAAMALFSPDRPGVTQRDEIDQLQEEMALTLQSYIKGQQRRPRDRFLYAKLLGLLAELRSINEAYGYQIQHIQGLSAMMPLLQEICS
# Sequence of Luciferin 4-monooxygenase (Photinus pyralis) (P08659 whole entry, looked up): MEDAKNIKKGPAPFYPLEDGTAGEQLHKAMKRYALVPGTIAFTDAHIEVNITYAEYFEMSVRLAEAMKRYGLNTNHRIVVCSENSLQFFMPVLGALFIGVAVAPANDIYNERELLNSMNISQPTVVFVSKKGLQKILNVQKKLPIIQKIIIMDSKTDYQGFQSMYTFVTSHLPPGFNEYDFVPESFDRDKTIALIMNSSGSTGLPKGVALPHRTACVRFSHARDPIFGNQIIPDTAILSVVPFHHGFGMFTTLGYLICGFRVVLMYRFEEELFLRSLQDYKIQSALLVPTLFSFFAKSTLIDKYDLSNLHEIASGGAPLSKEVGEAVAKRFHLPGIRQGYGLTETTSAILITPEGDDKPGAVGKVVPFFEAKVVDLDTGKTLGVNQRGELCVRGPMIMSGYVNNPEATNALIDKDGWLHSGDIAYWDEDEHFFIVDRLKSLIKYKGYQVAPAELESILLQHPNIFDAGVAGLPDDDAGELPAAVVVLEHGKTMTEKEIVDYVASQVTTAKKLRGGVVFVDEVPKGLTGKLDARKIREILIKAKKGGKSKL
# Sequence of Thyrotropin receptor (Homo sapiens) (P16473 whole entry, looked up): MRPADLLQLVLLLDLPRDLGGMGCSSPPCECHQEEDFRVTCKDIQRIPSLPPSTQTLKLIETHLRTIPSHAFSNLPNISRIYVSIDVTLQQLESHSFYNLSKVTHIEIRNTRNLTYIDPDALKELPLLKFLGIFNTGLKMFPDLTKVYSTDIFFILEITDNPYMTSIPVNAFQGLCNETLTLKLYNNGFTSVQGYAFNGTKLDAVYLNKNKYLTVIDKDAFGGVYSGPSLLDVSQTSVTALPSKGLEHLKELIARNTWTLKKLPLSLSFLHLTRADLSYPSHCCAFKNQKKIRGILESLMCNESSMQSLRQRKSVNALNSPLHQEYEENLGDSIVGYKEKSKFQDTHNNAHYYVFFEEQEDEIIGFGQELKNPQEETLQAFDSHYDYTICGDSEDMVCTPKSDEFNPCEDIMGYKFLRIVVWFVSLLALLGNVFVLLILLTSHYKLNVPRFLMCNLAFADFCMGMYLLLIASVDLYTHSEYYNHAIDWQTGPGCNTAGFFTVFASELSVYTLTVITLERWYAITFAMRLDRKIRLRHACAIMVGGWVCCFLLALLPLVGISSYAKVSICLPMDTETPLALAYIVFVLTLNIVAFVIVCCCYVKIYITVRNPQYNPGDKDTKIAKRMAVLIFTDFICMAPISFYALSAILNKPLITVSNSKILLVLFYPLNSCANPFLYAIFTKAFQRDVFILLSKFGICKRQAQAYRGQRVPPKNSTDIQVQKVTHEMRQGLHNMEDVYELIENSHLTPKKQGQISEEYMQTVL
SMILES,Potency [1],Potency [2],Potency [3],Potency [4],Potency [5],Potency [6],Potency [7],Potency [8],Potency [9],Potency [10],outcome [11],Potency [12],Potency [13],"activity change, positive = activation [14]",outcome [15],Potency [16],Potency [17],Potency [18],Potency [19]
O=C(c1ccco1)N1CCNCC1,inactive,inactive,inactive,inactive,inactive,inactive,inactive,inactive,inactive,inactive,inactive,inactive,inactive,3.89% [at 42.5 µM],inactive,inactive,inactive,,
NCCOCCOCCN,inactive,inactive,inactive,inactive,inactive,inactive,inactive,inactive,,inactive,,inactive,inactive,-4.55%,inactive,inactive,inactive,inactive,
Cc1ccccc1CCO,inactive,inactive,inactive,,,inactive,inactive,inactive,inactive,inactive,inactive,,,-1.5%,inactive,inactive,inactive,,
CCc1ccc2c(c1)C(=O)c1ccccc1C2=O,inactive,5.03 µM (active),inactive,,27.3 µM (active),inactive,,inactive,inactive,inactive,inactive,,,,inactive,inactive,inactive,,
Nc1ncnc2c1ncn2[C@@H]1O[C@H](CO)[C@@H](O)[C@H]1O,inactive,inactive,inactive,inactive,,inactive,,inactive,inactive,31 µM (active),,inactive,,,inactive,inactive,inactive,,
O=C(Cl)c1cc(Cl)cc(Cl)c1,inactive,inactive,inactive,,inactive,inactive,,inactive,inactive,inactive,inactive,inactive,,,inactive,inactive,inactive,,
C1=COCCC1,inactive,inactive,,,,,,,inactive,inactive,inactive,inactive,,,inactive,inactive,inactive,,inactive
C[C@@H](O)[C@H]1C(=O)N2C(C(=O)O)=C(S[C@@H]3CN[C@H](CNS(N)(=O)=O)C3)[C@H](C)[C@H]12,inactive,inactive,inactive,inactive,inactive,inactive,,inactive,inactive,,inactive,inactive,,,inactive,inactive,inactive,,
C=CC(=O)NC(C)(C)C,inactive,inactive,inactive,inactive,inactive,inactive,,inactive,inactive,inactive,inactive,inactive,,,inactive,inactive,inactive,,
